Screening results: PubChem, Johns Hopkins Ion Channel Center
Sampled rows, rich in hits. Any-hit rate of the full collection: about 1.6%.
KCNQ2 block: KCNQ2 (rat) channel inhibition; O88943; CHO-K1 KCNQ2, FluxOR thallium flux, 20 min; hits give low values; B-score at 10 µM; hit rate 1.1% among 310,000; AID 2156;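 active = fluorescence ratio B-score at most minus 3 library SDs, with starting brightness B-score within 2 library SDs, cut at about -5.5 in these data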
KCNQ2 pot: KCNQ2 (rat) channel potentiation; O88943; CHO-K1 KCNQ2, FluxOR thallium flux fluorescence; hits give high values; B-score at 10 µM; hit rate 0.54% among 310,000;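 active = fluorescence ratio B-score at least 3 SD of library B-scores, with initial fluorescence B-score within 3 of them, cut at about 5.3 in these data; same plate scores as AID 2156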;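 also: B-score of peak minus minimum over baseline fluorescence ratio after K+ and Tl+ stimulus; positive B-score means potentiation of KCNQ2 with more thallium influx and brighter signal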
Kir21 conf inh: confirmation of mouse Kir2.1 potassium channel inhibitors; hit rate 41% among 2,300; Kir2.1-expressing cells, FluxOR thallium flux fluorescence; hits give low values; shares compounds with KCNQ2 pot; Tl flux remaining, % of negative control (hits give low values), % at 10 µM;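 active = Primary-screen hit whose thallium flux fell at least 3 control SD below untreated wells in both duplicates, with normal baseline fluorescence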
Target sequence (P35561 whole entry, looked up): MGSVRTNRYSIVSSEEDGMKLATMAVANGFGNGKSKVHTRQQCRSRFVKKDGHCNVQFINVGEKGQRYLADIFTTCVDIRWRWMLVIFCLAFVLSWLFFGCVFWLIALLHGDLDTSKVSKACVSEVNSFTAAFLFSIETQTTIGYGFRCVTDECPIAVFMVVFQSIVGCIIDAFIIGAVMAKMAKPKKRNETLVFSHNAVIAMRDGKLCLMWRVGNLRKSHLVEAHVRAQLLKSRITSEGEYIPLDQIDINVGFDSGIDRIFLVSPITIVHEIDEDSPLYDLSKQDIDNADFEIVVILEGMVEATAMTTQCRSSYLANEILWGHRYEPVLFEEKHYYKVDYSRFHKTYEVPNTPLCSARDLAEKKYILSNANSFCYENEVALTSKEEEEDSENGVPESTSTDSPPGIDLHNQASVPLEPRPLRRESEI
HEK293 Tl flux: counter-screen for Kir2.1 inhibitors: effect in parental HEK293 cells; shares compounds with KCNQ2 pot; FluxOR thallium flux fluorescence; 0% = unstimulated blank wells; FluxOR signal as % of negative control (100 = no effect), % at 10 µM; hit rate 19% among 2,300; AID 2105;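 active = dye signal at least 3 control SD above or below untreated wells in both duplicates, raw fluorescence within 3, either direction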;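 also: percent is based on the flux ratio of peak minus minimum fluorescence over baseline F0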
CHO-K1 Tl ctr: parental CHO-K1 activity in KCNQ2 potentiator counter-screen; shares compounds with KCNQ2 pot; parental CHO-K1 cells, FluxOR thallium flux fluorescence; zero = vehicle mean+3SD, 100% = vehicle-minus-blank window; activity increase over 3SD of controls, % at 10 µM; hit rate 43% among 1,200;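 active = signal rise of at least 3 SD above the untreated control mean, in both duplicate wells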;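 also: counter screen of KCNQ2 potentiator hits so any rise reflects channel-independent effects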
KCNQ1 sel pot: human KCNQ1 counter-target activity of KCNQ2 potentiators. hit rate 28% among 1,200. activation over 3SD threshold, % at 10 µM. shares compounds with KCNQ2 pot. CHO KCNQ1 stable, FluxOR thallium flux fluorescence; beyond 3SD, as % of vehicle-control signal;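 active = fluorescence ratio rise of at least 3 SD of vehicle wells above their mean, in both replicate wells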
KCNQ2 pot confirm: rat KCNQ2 channel potentiator confirmation. potentiation, less the hit threshold, % at 10 µM. CHO-KCNQ2 cells, FluxOR thallium flux fluorescence. shares compounds with KCNQ2 pot. hit rate 68% among 1,200. AID 2287;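 active = fluorescence ratio rising 3 SD or more over the vehicle control mean in both replicates, plus primary screen hit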;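 also: peak minus minimum thallium fluorescence divided by baseline after K/Tl stimulus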
Kir2-1 sel: tests whether KCNQ2 potentiators also affect mouse Kir2.1; shares compounds with KCNQ2 pot; HEK293 Kir2.1, FluxOR thallium flux fluorescence; activity over 3SD threshold, % at 10 µM; hit rate 2% among 1,200;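 active = fluorescence ratio rise of at least 3 SD above the vehicle-control mean, seen in both replicates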
KCNQ2 W236L pot: KCNQ2 potentiators acting on retigabine-insensitive rat KCNQ2 W236L mutant; shares compounds with KCNQ2 pot; CHO KCNQ2-W236L, automated patch clamp current; current increase over 3SD of negative controls (%), hits give high values, % at 25 µM; hit rate 10% among 940;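 active = current increase at least 3 SD of the untreated controls above them in both duplicate recordings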
Hits are given with their value; n = inactive; x = no result given.

SMILES | KCNQ2 block | KCNQ2 pot | Kir21 conf inh | HEK293 Tl flux | others
CCN(CC)c1ccc(/C=C/c2ccc3ccc(OC)cc3[n+]2CC)cc1 | -7.6 | n | n | n
CC1CCCCN1C(=O)CSc1nc2cc3c(cc2c(=O)n1Cc1ccc2c(c1)OCO2)OCO3 (configuration not stated) | n | x | x | x
COc1cccc(N2C(=O)Nc3ccc(Br)cc3C2(O)C(=O)NCCCOC(C)C)c1 (configuration not stated) | n | x | x | x
CC1Cc2ccccc2N1C(=S)NC(=O)c1ccco1 (configuration not stated) | n | n | x | x
COc1cccc(C(C)NC(=S)NCc2ccc(F)cc2)c1 (configuration not stated) | n | n | 48% | n
COc1ccc(NC(=O)COc2ccccc2C)cc1S(=O)(=O)N1CCCCC1 | n | x | x | x
O=C1CCC(C(=O)N2CCCCO2)CN1Cc1ccc(Cl)cc1 (configuration not stated) | n | n | x | x
COc1ccc(NC(=S)N2CCC(c3nc4ccccc4o3)CC2)c(OC)c1 | n | x | x | x
CN(C(=O)c1cnccn1)c1c(N)n(Cc2ccccc2)c(=O)[nH]c1=O | n | n | x | x
CC(C)NC(=O)NC(=O)COC(=O)c1cccc(S(=O)(=O)N2CCCCC2)c1 | n | n | x | x
Cc1cc(O)cc(C)c1NS(=O)(=O)c1ccc2ccccc2c1 | n | n | 56% | n
N#CCCN1CCN(CCC#N)CC1 | n | x | x | x
O=[N+]([O-])c1cccc(N/N=C/c2cc([N+](=O)[O-])ccc2O)c1 | n | n | x | x
CC(=O)NNC(=S)NC(=O)C(c1ccccc1)c1ccccc1 | n | x | x | x
O=C(COC(=O)CNC(=O)c1sc2ccccc2c1Cl)Nc1c(Cl)cc(Cl)cc1Cl | n | n | x | x
Cc1ccccc1Cn1nc(C)c(NC(=O)c2sc3ccccc3c2Cl)c1C | n | n | x | x
O=C(O)c1c2c(nc3ccc(S(=O)(=O)N4CCC(C(=O)NC5CCCCCC5)CC4)cc13)CCCC2 | n | x | x | x
COc1ccc([N+](=O)[O-])c(OC)c1C(=O)NC(=O)Nc1c(F)cc(F)cc1F | n | x | x | x
Cc1ccc(C)c(NC(=O)C2CC3CCC2C3)c1 (configuration not stated) | n | 21.4 | n | n | CHO-K1 Tl ctr=n;KCNQ1 sel pot=1.6;KCNQ2 pot confirm=57.2;Kir2-1 sel=n;KCNQ2 W236L pot=n
CC(C)Oc1ccccc1NC(=O)CSc1nc2ccccc2c(=O)n1C | n | n | 58% | n
Cc1ccc(C)c(N2CC(C(=O)O)CC2=O)c1 (configuration not stated) | n | n | x | x
CCOC(=O)C1CCN(Cc2cccc(Oc3ccccc3)c2)CC1 | n | x | 27.0% | n
COc1ccc(CNS(=O)(=O)c2c(C)[nH]c(C)c2C(=O)N2CCCC2)cc1 | n | x | x | x
O=C(O)c1cnn(-c2nc(-c3ccc(Cl)c(Cl)c3)cs2)c1C(F)(F)F | n | n | n | n
CN(CC(=O)Nc1ccccc1C(=O)N1CCCC1)S(=O)(=O)c1ccc(Cl)cc1 | n | x | x | x
SMILES | KCNQ2 block | KCNQ2 pot | Kir21 conf inh | HEK293 Tl flux | others
CCCCC(=O)Nc1ccccc1Oc1ccccc1 | n | 8.98 | x | x | CHO-K1 Tl ctr=n;KCNQ1 sel pot=n;KCNQ2 pot confirm=18.6;Kir2-1 sel=n;KCNQ2 W236L pot=n
Cc1ccc(NC(=O)c2ccc(NCCN)c([N+](=O)[O-])c2)cc1 | n | x | x | x
CNC(=O)c1ncnnc1N(C)C(=O)NCc1ccccc1 | n | 9.8 | n | n | CHO-K1 Tl ctr=0.9;KCNQ1 sel pot=n;KCNQ2 pot confirm=n;Kir2-1 sel=n
Cc1onc(-c2ccccc2)c1CNS(=O)(=O)c1cccc(Cl)c1 | n | n | 58% | n
CN(C)c1ccc(Nc2nc(N)c3ccccc3n2)cc1 | n | n | 32.5% | n
CCN1CCN(S(=O)(=O)c2ccc(-c3cc(C)no3)s2)CC1 | n | n | x | x
O=C(NCCCN1CCOCC1)NC12CC3CC(CC(C3)C1)C2 | n | x | x | x
Cc1cc(C)cc(NC(=O)C2C3C=CC4(O3)C2C(=O)N(CCCN(C)C)C4C(=O)NC2CCCC(C)C2C)c1 (configuration not stated) | n | n | x | x
CCOC(=O)c1c(NC(=S)Nc2ccccc2)sc2c1CC(C)(C)SC2 | n | x | x | x
N#CC1=C(SCC(=O)c2ccccc2)NC2=C(C(=O)CCC2)C1c1ccco1 (configuration not stated) | n | n | x | x
O=C(O)/C(CC(=O)c1ccc(Cl)cc1)=N/Nc1ccc([N+](=O)[O-])cc1[N+](=O)[O-] | n | 7.68 | n | n | CHO-K1 Tl ctr=n;KCNQ1 sel pot=n;KCNQ2 pot confirm=32.4;Kir2-1 sel=n;KCNQ2 W236L pot=n
Cc1cc(Oc2ccc(-c3ccccc3)cc2)nc(N2CCOCC2)n1 | n | x | x | x
COCCCNC(=O)c1cc(Nc2ccc(OC)cc2OC)nc2ccccc12 | n | n | x | x
O=C(Nc1ncccc1O)c1ccc2c(c1)OCCO2 | n | x | x | x
O=S(=O)(c1cc(Cl)ccc1Cl)N1CCN(c2ccccn2)CC1 | n | n | x | x
COc1ccccc1CNS(=O)(=O)c1c(C)[nH]c(C)c1C(=O)N1CCCC1 | n | x | x | x
O=C(Cc1ccc(Br)cc1)Nc1ccccc1N1CCCC1 | n | 17.9 | n | n | CHO-K1 Tl ctr=n;KCNQ1 sel pot=n;KCNQ2 pot confirm=52.0;Kir2-1 sel=n;KCNQ2 W236L pot=n
CCCCCCn1c(=O)[nH]c2c(c1=O)CCC2 | n | n | x | x
COc1ccc(CN2CCC(n3nccc3NC(=O)CCc3ccccc3)CC2)c(C)c1C | n | n | x | x
Cc1cc(Cl)c(S(N)(=O)=O)cc1OCC(=O)NC1CCCCC1 | n | x | x | x
CCN(CC)CCCN(C(=O)c1ccc(OC)cc1)c1nc(-c2ccc(OC)cc2)cs1 | n | n | 77.5% | n
Cc1ccccc1-n1c(=O)cc(N2CCN(C(=O)c3ccco3)CC2)[nH]c1=O | n | x | x | x
CCOc1ccc(Nc2nc(N)c3ccccc3n2)cc1 | n | n | 50.5% | n
Cc1ccc(C(C)NC(=O)c2ccc3c(c2)OCO3)cc1C (configuration not stated) | n | 10 | n | n | CHO-K1 Tl ctr=n;KCNQ1 sel pot=n;KCNQ2 pot confirm=52;Kir2-1 sel=n;KCNQ2 W236L pot=n
O=C(Nc1nnc(-c2ccc3c(c2)CCCC3)o1)c1c(F)cccc1F | n | x | x | x
SMILES | KCNQ2 block | KCNQ2 pot | Kir21 conf inh | HEK293 Tl flux | others
COc1ccc(C2C(C#N)=C3NC(=O)c4c(sc5c4CCCCC5)N3C3=C2C(=O)CC(C)(C)C3)cc1 (configuration not stated) | n | 13 | n | n | CHO-K1 Tl ctr=70;KCNQ1 sel pot=n;KCNQ2 pot confirm=15;Kir2-1 sel=n;KCNQ2 W236L pot=n
CC(C)(C)c1ccc(/C=N/OCC(=O)NCc2ccc(F)cc2)cc1 | n | x | x | x
Cc1[nH][nH]c(=O)c1C(c1ccc(-c2cccc(Cl)c2)o1)c1c(C)[nH][nH]c1=O | -5.9 | n | n | n
COc1ccc(CNCc2ccc(OC)c3ccccc23)cc1 | n | n | 20% | n
COC(=O)C1=C(C)N=C2SCCC(=O)N2C1c1ccc(OC(=O)c2ccco2)cc1 (configuration not stated) | n | x | 52% | n
Cn1c(-c2ccc(F)cc2)cnc1NCc1ccc(C#N)cc1 | n | x | x | x
